# Laboratory results taken from ChEMBL document CHEMBL3433997, “St. Jude Leishmania screening dataset” (2016).
# Key:
# Assay type in all cases: functional
# [1] = biological target: Solute carrier family 2, facilitated glucose transporter member 1 (Homo sapiens) (UniProt P11166); test: ST_JUDE_LEISH: Cytotoxicity at 2uM final concentration against transgenic Leishmania Mexicana promastigotes LmGLUT1 that are glucose transport deficient and complemented with the human glucose transporter GLUT1. Activity is measured by DNA content using SYBR green in vitro
# [2] = biological target: Hexose transporter 1 (Plasmodium falciparum) (UniProt O97467); test: ST_JUDE_LEISH: Cytotoxicity at 2uM final concentration against transgenic Leishmania Mexicana promastigotes LmPfHT that are glucose transport deficient and complemented with the Plasmodium falciparum hexose transporter. Activity is measured by DNA content using SYBR green in vitro
# [3] = biological target: Glucose transporter (Leishmania mexicana) (UniProt O61059); test: ST_JUDE_LEISH: Cytotoxicity at 2uM final concentration against transgenic Leishmania Mexicana promastigotes LmGT2 that are glucose transport deficient and complemented with the L. Mexicana glucose transporter 2. Activity is measured by DNA content using SYBR green in vitro
# Solute carrier family 2, facilitated glucose transporter member 1 (Homo sapiens), sequence (P11166 whole entry): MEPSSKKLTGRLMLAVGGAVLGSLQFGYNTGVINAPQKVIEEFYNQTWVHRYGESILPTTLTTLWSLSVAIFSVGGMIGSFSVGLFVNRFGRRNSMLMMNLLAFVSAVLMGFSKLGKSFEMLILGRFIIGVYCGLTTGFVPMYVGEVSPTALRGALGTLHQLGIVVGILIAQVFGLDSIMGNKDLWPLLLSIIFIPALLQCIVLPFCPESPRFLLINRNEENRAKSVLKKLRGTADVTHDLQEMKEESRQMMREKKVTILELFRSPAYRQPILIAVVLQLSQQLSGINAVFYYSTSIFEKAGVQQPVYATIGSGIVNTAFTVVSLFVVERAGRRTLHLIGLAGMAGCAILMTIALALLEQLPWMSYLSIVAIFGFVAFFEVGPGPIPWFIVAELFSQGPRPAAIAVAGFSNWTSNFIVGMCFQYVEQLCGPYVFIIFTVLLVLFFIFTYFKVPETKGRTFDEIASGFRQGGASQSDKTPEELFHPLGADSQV
SMILES,inhibition [1],inhibition [2],inhibition [3]
Cc1ccc(S(=O)(=O)c2nc(S(=O)(=O)c3ccccc3)sc2NCC2CCCO2)cc1 (stereo not given),11.8%,11.1%,9.48%
Cc1nc2ccccc2c(=O)n1NCc1ccc(Cl)c(Cl)c1,-1.5%,-1.58%,0.11%
COCc1nc(N)nc(N)c1-c1ccc(Cl)c(Cl)c1,-0.03%,0.2%,0.08%
COc1ccc2nccc(N3CCN(CCNCc4ccc5c(n4)NC(=O)CS5)CC3)c2n1,0.43%,1.14%,0.07%
COc1cccc(CCc2nc3c(N4CCC(Cc5ccccc5)CC4)cccc3n2CC2CNCCO2)c1 (stereo not given),9.36%,9.47%,8.5%
O=C(Nc1cccc(CN2CCCN(Cc3ncc[nH]3)CC2)c1)c1ccc2ccccc2c1,-2.43%,-3.48%,1.4%
CCNc1cc(C(=O)N[C@@H](Cc2ccccc2)[C@H](O)CNCCc2ccccc2)cc(N2CCCCS2(=O)=O)c1,-0.52%,-0.67%,-3.28%
CN1CCCC1CCOc1ccc2c(c1)N(C(=O)Nc1cc(Br)cc(C(F)(F)F)c1)CC2 (stereo not given),-1.82%,-2.4%,-2.02%
CS(=O)(=O)c1ccccc1CNC(=O)c1cccc(-c2ccc(-c3nc4cc(C(F)(F)F)ccc4[nH]3)cc2)c1,2.38%,1.77%,0.15%
O=C(NCCCN1CCC(N2CCCCC2)CC1)c1ccc2nc(N3CCCCC3)sc2c1,5.78%,8.39%,8.02%
c1cncc(Oc2ccc(Nc3ccnc4cc(-c5cccc(CN6CCOCC6)c5)ccc34)cc2)c1,-1.93%,-1.33%,-1.76%
O=C(Nc1ccc2c(c1)CCN2C1CCN(Cc2csc3ccccc23)C1)c1ccco1 (stereo not given),2.05%,2.08%,1.45%
CCC(C)CN1CCCN(c2ccc(NC(=O)c3cccs3)cc2)CC1 (stereo not given),1.62%,-0.95%,5.89%
Cc1cccc2nc(-c3cccc(-c4ccc(CNCCc5ccncc5)cc4)c3)[nH]c12,0.46%,-0.37%,-0.84%
COc1c(C2CCN(CCCCNC(=O)c3ccc(-c4ccc(C#N)cc4)c(O)c3)CC2)ccc2c1CCCC2,-0.29%,-0.43%,0.55%
COc1ccc(OC)c2c1CC1NCC2c2c(OC)ccc(OC)c21 (stereo not given),2.86%,2.69%,0.54%
NCc1ccc(CNCc2ccc(-c3ccc(-c4nc5cc(C(F)(F)F)ccc5[nH]4)s3)cc2)cc1,0.59%,1.45%,0.6%
COc1ccc2nccc([C@@H](O)CN3CCC(NCc4ccc5c(c4)NC(=O)CS5)CC3)c2n1,0.52%,2.86%,-3.81%
COc1ccc2nccc([C@@H](O)CN3CCC(NC[C@H](Cc4ccccc4)NC(=O)OC(C)(C)C)CC3)c2c1,3.73%,2.02%,2.75%
O=C(Nc1ccc2ccccc2c1)N1CCC(NCc2cccc([N+](=O)[O-])c2)CC1,2.09%,1.61%,0.78%
COc1ccc2c(c1)Sc1ccccc1C(N1CCN(CCO)CC1)C2 (stereo not given),1.57%,2.05%,2.69%
COc1ccc(Cl)cc1N1CCN(CCCNC(=O)c2ccc(-c3nc4ccc(C(F)(F)F)cc4[nH]3)c(C)c2)CC1,2.82%,0.02%,0.17%
CCOc1cc(C(C)C)ccc1N1CCN(CCCCNC(=O)c2ccc(NC(=O)c3ccc(Cl)cc3)cc2)CC1,4.38%,2.39%,2.86%
O=C(Nc1ccccc1O)c1ccc(S(=O)(=O)c2ccc(Cl)cc2)cc1,5.52%,4.67%,6.69%

SMILES,inhibition [1],inhibition [2],inhibition [3]
N#Cc1cccc(NC(=O)Nc2cccc(-c3ccc(-c4nc5cc(C(F)(F)F)ccc5[nH]4)cc3)c2)c1,2.29%,2.13%,-7.53%
CNS(=O)(=O)CCNCc1ccc(-c2ccc3ncnc(Nc4ccc(OCc5ccccc5)cc4)c3c2)o1,6.09%,6.17%,3.83%
COc1ccc(C(=O)CCC(=O)N(CCC2CCCN2C)Cc2ccc(-c3ccc(CNCCc4ccc(S(C)(=O)=O)cc4)cn3)cc2)cc1F (stereo not given),11.4%,9.98%,9.19%
O=C(NCc1ccc(Cl)c(Cl)c1)c1cc(CNC2CCNCC2)ccc1O,0.91%,5.71%,2.11%
O=C1c2ccccc2CN1CCCN1CCC(Oc2ccc(F)cc2)CC1,-2.87%,-2.18%,-3.86%
Cc1noc(C)c1-c1cccc(CNCc2ccc(-c3cccc(-c4nc5ccccc5[nH]4)c3)cc2)c1,-0.68%,-1.65%,-4.01%
CN=C(Nc1c(Cl)cccc1Cl)N(C)C,2.85%,4.13%,4.17%
CN(C(=O)Cc1ccc(Cl)c(Cl)c1)C1CCN(CCCCCNC(=O)/C=C/c2ccc(Cl)c(Cl)c2)CC1,4.46%,3.72%,3.27%
CN(C)CCNc1cc(-c2cccnc2)nc(-c2ccncc2)n1,-1.31%,-1.16%,-1.09%
CC1CNC(c2cccc(NC(=O)Nc3cccc(C4=NC(C)CN4)c3)c2)=N1 (stereo not given),6.32%,8.33%,6.15%
CNc1ccc(CNCc2cccc(-c3ccc(-c4nc5cccc(C)c5[nH]4)s3)c2)cc1,8.15%,5%,6.79%
Fc1ccc(-c2cc3ncnc(N4CCN(CCN5CCCC5)CC4)c3s2)cc1,14.6%,12.9%,11.1%
COc1cc(C(=O)N2C(c3nccs3)C(C(=O)N(OC)C(C)c3ccccc3)CC2(CC(C)C)C(=O)OC(C)(C)C)ccc1C(C)(C)C (stereo not given),4.49%,3.71%,1.29%
COc1ccc2ccccc2c1CCCCN1CCN(CC(c2ccc(F)cc2)N2CCC(N3CCCC3)CC2)CC1 (stereo not given),3.25%,3.63%,7.05%
Cc1ccc(F)c(OC2CCN(c3ccc(C(=O)NC4CC4)cn3)CC2)c1,0.56%,1.76%,-3.52%
COc1cccc(C(=O)Nc2ccc(Nc3nc(C)cc(N4CCCCC4)n3)cc2)c1OC,1.99%,2.75%,0.19%
Cc1cc(N2CCCC2)nc(Nc2ccc(NC(=O)C(C)(C)C)cc2)n1,0.4%,2.7%,-0.65%
Fc1ccc(-c2oc(C3CCN(CCc4ccc(-c5noc(=S)[nH]5)cc4)CC3)nc2COCC(F)(F)F)cc1,8.65%,7.22%,8.14%
Nc1ncnc2occ(-c3ccc(NC(=O)Nc4cc(C(F)(F)F)ccc4F)cc3)c12,0.61%,2.93%,-2.03%
COc1cccc(NC(=O)c2cc(C(=O)Nc3cccc(OC)c3)cc([N+](=O)[O-])c2)c1,2.37%,3.98%,1.08%
CC(C)C[C@H](NC(=O)c1ccc(OCCN2CCOCC2)cc1)C(=O)N[C@H](/C=N/NC(=O)OC(C)(C)C)CCc1ccccc1,9.41%,8.52%,5.94%
COc1ccc2nccc([C@@H](O)CN3CCC(NCc4ccc5nnsc5c4)CC3)c2c1,-1.03%,0.44%,-0.67%
COc1ccc2[nH]ccc(=NN=CC=Cc3ccccc3)c2c1,-0.13%,2.19%,-3.26%
O=C(C=Cc1ccc(Cl)c(Cl)c1)NCCCCCN1CCC(CCCNS(=O)(=O)c2ccc(Br)cc2)CC1,3.69%,-0.68%,4.73%

SMILES,inhibition [1],inhibition [2],inhibition [3]
O=S(=O)(NCCN1CCCC1)c1cccc(-c2ccc(CNCc3ccc(F)cc3)cc2)c1,7.08%,3.37%,4.19%
CC(=O)NCCCCC1NC2(C(=O)N(Cc3ccc(C(C)(C)C)cc3)c3ccccc32)C2C(=O)N(C3CCCCC3)C(=O)C12 (stereo not given),-1.24%,-3.01%,-0.43%
COc1cc(NCC(CN)Cc2ccc3c(c2)OCO3)nc2ccccc12 (stereo not given),4.7%,3.95%,5.88%
Cc1cc(OC(C)C(=O)N2CCc3ccccc32)ccc1Cl (stereo not given),4.58%,3.8%,6.71%
COC(=O)c1cccc(CNCc2ccc(-c3ccc(-c4nc5cccc(C)c5[nH]4)s3)cc2)c1,6.31%,2.96%,1.56%
O=c1cc(NCCCNCc2ccccc2-c2ccccc2)[nH]c2ccccc12,2.76%,3.22%,1.59%
Cc1ccc(N2CCc3c(-c4cc5cccnc5nc4C)cc(C)nc32)c(Cl)c1,4.06%,6.18%,3.42%
CN1CCCC(CN2CCN(Cc3ccc(-c4cccc(-c5nc6cc(F)ccc6[nH]5)c4)cc3)CC2)C1 (stereo not given),-0.56%,1.31%,2.3%
Cc1ccc(C2CCN(CCCCNC(=O)c3ccc(NC(=O)c4ccc(Cl)cc4)cc3)CC2)c(OCC2CC2)c1,7.51%,6.25%,5.52%
Nc1nc(N)c2cc(S(=O)(=O)c3ccc4ccccc4c3)ccc2n1,10.7%,18.4%,8.89%
COC(=O)[C@@H](NC(=O)[C@H](CC(C)C)Nc1ccc(C#N)c2ccccc12)c1ccc(O)cc1,1.02%,0.76%,-2.23%
Cc1cc(C(=O)Nc2ccc3c(c2)CCN3C2CCN(Cc3cccc(F)c3F)C2)no1 (stereo not given),-0.4%,-0.88%,0.24%
c1csc(-c2nc(N3CCCCC3)ncc2-c2ccsc2)n1,4.57%,4.73%,2.33%
CCN(Cc1ccccc1)C1CCN(Cc2cc(Br)ccc2O)CC1,2.39%,2.05%,2.71%
CC(C)c1cc(C(=O)N[C@@H](Cc2ccccc2)[C@H](O)CNC2CCCCC2)cc(N2CCCC2=O)c1,2.19%,1.07%,2.18%
Cc1ccccc1-c1cc(=O)c2cc(NC(=O)c3cccs3)ccc2o1,3.19%,1.54%,-8.62%
N#Cc1ccc2c(c1)CCN(CCC1CCC(NC(=O)Nc3cnc4ccccc4c3)CC1)C2 (stereo not given),2.8%,3.15%,2.03%
CC(CN(C)C)C(=O)Nc1cccc(-c2ccc(-c3nc4ccccc4[nH]3)s2)c1 (stereo not given),9.63%,9.45%,3.78%
CN(C)CCOc1cc(NC(=O)Nc2ccc(-c3ccncc3)c3ccccc23)ccc1I,6.39%,8.78%,1.62%
O=C(NCc1ccc2c(c1)OCO2)c1nn(CCN2CCC(N3CCCC3)CC2)cc1-c1ccc(Cl)c(Cl)c1,2.53%,0.54%,0.75%
CC(C)CNCc1cccc(-c2ccccc2CN(C(=O)NCCc2ccccc2)C2CCN(Cc3ccccc3)CC2)c1,13.1%,11.4%,8.25%
Cc1ccccc1C1CCN(C2CCC(NC(=O)/C=C/c3ccc(C(F)(F)F)cc3)CC2)CC1 (stereo not given),0.43%,1.57%,1.85%
